hcDAF12 agonist: H. contortus DAF-12 activation, primary screen. activation, % at 6.8 µM. actives 1.4% (n = 370,000). AID 652067. HEK293 hcDAF-12 lit1-tk-luc reporter, luminescence; 0% DMSO, 100% Δ7-dafachronic acid;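 active means activation above the mean of all tested compounds plus 3 SD, cut at about 5.5% in these data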;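 further: 100% = response to 3 µM Δ7-dafachronic acid high control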
SMARCA2 activ: activators of SMARCA2 function. MG213 cells, MMTV-luciferase reporter, dexamethasone, overnight. activation, % at 9.1 µM. actives 1% (n = 370,000); in the data active means activation above about 7.8%;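 further: 0% = vehicle wells and 100% = reference activator wells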
hgDAF-12 ag: agonists of H. glycines DAF-12 nuclear receptor; activation, % at 6.8 µM; actives 1.8% (n = 370,000); HEK293 GAL4-hgDAF12 UAS-luciferase reporter, agonist luminescence; normalized to butyrate control;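 active means activation above a cutoff set at the mean of all screened compounds plus 3 SD, cut at about 10% in these data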;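 further: 0% = DMSO wells and 100% = sodium butyrate wells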
DAX1 inh-1: DAX1 (NR0B1) inhibition, primary screen; HEK293T StAR-luciferase reporter, SF-1/DAX-1 repression relief; inhibition, % at 6.8 µM; actives 1.1% (n = 370,000);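 active means inhibition above the mean over all tested compounds plus 3 SD, cut at about 3.6% in these data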;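 further: 0% = DAX-1 cells with DMSO and 100% = cells lacking DAX-1 with DMSO; higher inhibition means more luminescence from relief of DAX-1 repression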
DAX1 inh-2: inhibitors of human orphan nuclear receptor DAX1 (NR0B1). HEK293 Gal4-DAX1 luciferase reporter, luminescence. inhibition, % at 6.75 µM. actives 0.99% (n = 340,000). AID 504766;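 active means inhibition above the mean over all tested compounds plus 3 SD, cut at about 4.2% in these data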;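 further: 0% = DAX1-transfected cells with DMSO and 100% = empty-vector control cells with DMSO; inhibition shows as a rise in luminescence from relieved DAX1 repression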
Target sequence (P51843 207-470 limits assumed): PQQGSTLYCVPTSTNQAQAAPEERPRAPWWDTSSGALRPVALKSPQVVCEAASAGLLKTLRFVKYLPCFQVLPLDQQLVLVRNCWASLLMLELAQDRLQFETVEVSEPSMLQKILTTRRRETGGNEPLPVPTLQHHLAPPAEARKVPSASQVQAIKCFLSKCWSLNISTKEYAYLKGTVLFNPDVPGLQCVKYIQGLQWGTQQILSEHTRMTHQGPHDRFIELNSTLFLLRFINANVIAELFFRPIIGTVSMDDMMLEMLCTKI
ssDAF12 agonist: activators of S. stercoralis DAF-12 nuclear receptor; HEK293 ssDAF-12/GRIP1 lit1-tk-luc reporter, luminescence; % of 3 µM dafachronic acid response; activation, % at 6.8 µM; actives 1% (n = 370,000);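 active means activation above the mean over all tested compounds plus 3 SD, cut at about 0.9% in these data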;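 further: 0% = DMSO-only wells and 100% = 3 µM delta7-dafachronic acid wells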
Active calls of the source: *; nt = no result given. Rows were chosen to be rich in hits. Some 4.8% of all compounds tested hit in one or more screens of this group.

SMILES | hcDAF12 agonist | SMARCA2 activ | hgDAF-12 ag | DAX1 inh-1 | DAX1 inh-2 | ssDAF12 agonist
CCC(CO)NCc1cc(OC)c(OCC(=O)NCCc2ccccc2)cc1Br (stereo not given) | -1 | 8.3* | 3 | 0 | 1 | -2
CCOC(=O)[C@@]12CCC3=C1N(CCC3)C(=O)[C@H](CC(=O)N1CCSCC1)C2 | -2 | 1 | 2 | 0 | nt | -1
COC(=O)c1scc(C)c1N/N=C(\C)c1ccc(F)cc1 | 4 | -3 | 1 | 1 | 0 | 1.0*
CCN(CC)S(=O)(=O)c1ccc(N2CCCC2)c(NC(=O)Cc2cc(OC)c(OC)c(OC)c2)c1 | -2 | -1 | 0 | -1 | 4.7* | -1
COCCn1c(SCC(=O)NCCc2ccccc2)nc2c([nH]c3ccccc32)c1=O | nt | nt | nt | nt | 0 | nt
COC(=O)c1ccc(N=Cc2c(-c3ccccc3)[nH][nH]c2=O)cc1 | 3 | 2 | -2 | 0 | 0 | 1.5*
O=C(c1cc2c([nH]c1=O)CCCC2)N1CCc2c([nH]c3ccccc23)C1c1ccccc1F (stereo not given) | 2 | -3 | 0 | 0 | 0 | 1
Cc1cccc(C2c3[nH]c4ccccc4c3CCN2Cc2ccc(C)s2)n1 (stereo not given) | 6.4* | 0 | 4 | 0 | 0 | 1.0*
CCOc1ncccc1C(=O)OCC(=O)c1ccccc1Br | -2 | 0 | -1 | 0 | 2 | 1.2*
O=C(NCc1ccccc1Cl)C1CCC(CNS(=O)(=O)c2cccc3cccnc23)CC1 (stereo not given) | -1 | -4 | -1 | -2 | nt | -1
C#CCOC(=O)C[N+](C)(C)CC#Cc1ccccc1 | -1 | -4 | 6 | 0 | 8.6* | -1
CN1OC[C@@H]2CN(C(=O)c3ccc([N+](=O)[O-])cc3)[C@H](c3ccccc3Br)C[C@@H]21 | 0 | -6 | 0 | 0 | nt | -1
COCCCNC(=O)c1ccc2c(c1)NC(=O)C(C)(C)O2 | -3 | 2 | -2 | 1 | nt | 0
CCN(CC)CCNC(=O)CNC(=O)c1nn(-c2ccc(OC)c(OC)c2)c(=O)c2ccccc12 | 2 | -1 | 1 | 0 | 4.9* | -1
O=C(NC1CCCCN(Cc2cccc(C(F)(F)F)c2)C1=O)c1cccc(C(F)(F)F)c1 (stereo not given) | -2 | -2 | -2 | -1 | nt | -1
O=C(O)CN=C(NS(=O)(=O)c1ccc(Cl)cc1)c1ccccc1 | -1 | -5 | -1 | 0 | -1 | 0
COCCNC(=O)C(c1ccc(Cl)cc1)N(Cc1ccco1)C(=O)CCC(=O)Nc1ccccn1 (stereo not given) | 2 | -1 | 3 | 0 | 8.8* | -1
O=C1CCC[C@H]2C[C@H](NCc3ccc(Cl)c(Cl)c3)CC[C@]23CCCN13 | -1 | nt | -1 | nt | nt | -1
O=C(Cc1c[nH]c2ccccc12)Nc1ccc(Nc2cccnc2)c(-c2cc(F)cc(F)c2)c1 | -1 | 2 | -1 | -2 | nt | -1
CCN(C(=O)CSC1=Nc2ccccc2C2CC=NN12)C1CCS(=O)(=O)C1 (stereo not given) | 5.8* | 1 | 3 | 1 | 1 | 1
O=C(Nc1ccc(CN2CCOCC2)cc1)c1ccco1 | 5.6* | 6 | 7 | 2 | 2 | 0
COc1ccc(/C(C)=N/Nc2nc3ccccc3nc2C)cc1 | 5.8* | 2 | 3 | 0 | 4 | 1.1*
COc1cccc(C2NC(=S)NC(C)=C2C(C)=O)c1 (stereo not given) | 0 | 1 | -2 | 1 | nt | -1
O=C(Cc1ccccc1)NCC1CCCO1 (stereo not given) | -1 | 2 | 0 | 0 | 0 | -1
CC(C)CC(=O)Nc1ccc(-c2nc3ccccc3c(=O)o2)cc1 | -2 | 3 | -2 | 0 | -2 | -1
SMILES | hcDAF12 agonist | SMARCA2 activ | hgDAF-12 ag | DAX1 inh-1 | DAX1 inh-2 | ssDAF12 agonist
O=C(C1CCN(S(=O)(=O)c2cccc3cccnc23)CC1)N1CCN(c2ccccc2)CC1 | 1 | -2 | 12* | 0 | 2 | -1
Cc1ccc([N+](=O)[O-])c(OCCN2CCNCC2)c1 | 1 | 2 | 0 | 0 | 1 | -1
Cc1ccc(-c2nc3c(C)cc(Br)cn3c2Cc2ccsc2)cc1 | 3 | -2 | 11* | -1 | nt | 0
O=C(Nc1ccccc1)Nc1nc2ncccn2c1-c1ccc(C(F)(F)F)cc1 | 2 | -2 | 5 | -1 | nt | -1
COC(=O)c1cc(C(C)=O)c(C)[nH]c1=O | -2 | -2 | -1 | 0 | 5.9* | -1
Cn1c(-c2nonc2N)nc2ccccc21 | -3 | 2 | 5 | 0 | -1 | -2

Source: PubChem (The Scripps Research Institute Molecular Screening Center)
